Coupling enz: qHTS Assay for Inhibitors of Fructose-1,6-bisphosphate Aldolase from Giardia Lamblia: Coupling assay counterscreen | coupling enzyme system counterscreen, AmpLite Red fluorescence | activity change, negative = inhibition, % at 58.2 µM, hits read low | 290,000 tested, 0.67% active | AID 2472, 2010; in the data active = activity change below about -30%
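Counterscreen lacking aldolase: glyceraldehyde-3-phosphate coupling-enzyme reagent preincubated 10 min at RT with compound (at 57.5 uM final), then substrate/coupling system with AmpLite Red added; fluorescence read at 525/598 nm after 20 min RT.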
Tau fibril FP: qHTS for Inhibitors of Tau Fibril Formation, Fluorescence Polarization; Microtubule-associated protein tau (Homo sapiens), P10636; K18 P301L tau heparin fibrillization, Alexa594 FP, 6 h; Potency, µM (highest dose often 57.7 µM), without a hit: top-dose activity, negative = inhibition, actives largely listed as inhibitors; 280,000 tested, 0.39% active; AID 1468, 2008; note: potency is the fitted concentration of half-maximal effect; nearly all actives have a fitted effect of over 55% in size
Target sequence (P10636 561-689 P618L limits assumed): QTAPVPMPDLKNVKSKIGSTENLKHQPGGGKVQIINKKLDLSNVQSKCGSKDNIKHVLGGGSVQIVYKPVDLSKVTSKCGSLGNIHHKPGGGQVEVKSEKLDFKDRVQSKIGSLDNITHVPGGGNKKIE
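Human K18 P301L fragment (15 uM unlabeled plus 0.24 uM Alexa 594-labeled) in 100 mM sodium acetate pH 7 with compound, aggregation induced by 20 uM heparin for 6 hr at 37 C. ThT (30 uM) added for 1 hr, then Alexa 594 FP read.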
Tau ThT inhib: qHTS for Inhibitors of Tau Fibril Formation, Thioflavin T Binding; Microtubule-associated protein tau (Homo sapiens), P10636; recombinant tau K18 P301L, heparin-induced fibrillization, ThT fluorescence; Potency, µM (highest dose often 57.4 µM), without a hit: at the top dose activity, negative = inhibition, hits mostly inhibitors; 270,000 tested, 2.1% active; AID 1460, 2008; note: potency is the fitted concentration of half-maximal effect; nearly all actives have a fitted effect of over 55% in size
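Recombinant human tau K18 fragment […] carrying P301L, 15 uM unlabeled plus 0.24 uM Alexa 594-labeled, was fibrillized with 20 uM heparin in 100 mM sodium acetate pH 7 for 6 hr at 37 C; 30 uM ThT fluorescence read after 1 hr.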
G9a inh: qHTS Assay for Inhibitors of Histone Lysine Methyltransferase G9a. Histone-lysine N-methyltransferase EHMT2 (Homo sapiens), Q96KQ7. G9a H3K9 monomethylation, AlphaScreen, 2 h. Potency, µM (top dose mostly 102 µM), inactives show at the top dose activity, negative = inhibition, usual class: inhibitors. 350,000 tested, 8.8% active; note: potency is the fitted concentration of half-maximal effect; nearly all actives have a fitted effect of over 75% in size
Target sequence (Q96KQ7 913-1193 limits assumed): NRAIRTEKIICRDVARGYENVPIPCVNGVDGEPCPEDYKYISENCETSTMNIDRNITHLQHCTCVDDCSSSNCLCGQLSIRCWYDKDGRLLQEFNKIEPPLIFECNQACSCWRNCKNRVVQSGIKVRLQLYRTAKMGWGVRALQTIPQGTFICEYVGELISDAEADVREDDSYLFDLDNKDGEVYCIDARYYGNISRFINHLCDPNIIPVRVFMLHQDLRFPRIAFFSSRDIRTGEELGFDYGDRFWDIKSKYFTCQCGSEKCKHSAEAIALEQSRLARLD
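G9a (20 nM) was preincubated 15 min with compound, then reacted 2 h at room temperature with 500 nM biotin-H3K9 peptide and 20 µM SAM. Monomethyl-H3K9 detected by AlphaScreen using anti-H3K9me1 antibody.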
Tau fluor cs: Counterscreen qHTS for Inhibitors of Tau Fibril Formation, Fluorescence Polarization; tau K18 P301L Alexa594 fluorescence, heparin fibrillization; 280,000 tested, 0.93% active; Potency, µM (series often up to 57.7 µM), for the others: at the highest dose activity change, negative = decrease; note: potency is the fitted concentration of half-maximal effect; nearly all actives have a fitted effect of over 55% in size
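Human tau K18 P301L (15 uM unlabeled, 0.24 uM Alexa 594-labeled) in 100 mM sodium acetate pH 7 with 20 uM heparin, 6 hr at 37 C. ThT 30 uM added, 1 hr ambient; Alexa 594 FP and total fluorescence read at 555/632 nm.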
Sfp PPTase inh: qHTS Assay for Inhibitors of Bacillus subtilis Sfp phosphopantetheinyl transferase (PPTase); Biochemical Sfp PPTase activity, qHTS; 310,000 tested, 3.5% active; AID 1490, 2009; 4'-phosphopantetheinyl transferase ffp (Bacillus subtilis), Q9F4F7; Potency, µM, without a hit: largest response in the series, negative = inhibition, most hits filed as inhibitors;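 note: the enzyme is Sfp with the accession as filed and its product quenches rhodamine fluorescence; potency is the fitted concentration of half-maximal effect; 0% = enzyme reaction without inhibitor and -100% = no enzyme wells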
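Reaction rates are the 30-min fluorescence difference (ex 525, em 598 nm) in wells containing 15 nM Sfp, 5 uM rhodamine-CoA and 12.5 uM BHQ-2-YbbR at pH 7.6 with 10 mM MgCl2.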
* marks the source's active call; other numbers are inactive results; ? = inconclusive; · = not tested or not shown; [ ] = remark or other dose. An excerpt weighted towards active compounds, which were near 11% of everything screened. Unless noted, calls come from the whole dose curve; as a rule, active = well fitted curve in the direction sought with a large enough effect; inconclusive = small, poorly fitted or top-dose-only effect, or another doubt; inactive = no such curve, though single readings can be large; an effect the other way counts as inactive or inconclusive. Unless noted, % is set by controls: 0 for no effect and ±100 for the full control effect.

SMILES | Coupling enz | Tau fibril FP | Tau ThT inhib | G9a inh | Tau fluor cs | Sfp PPTase inh
O=C(NC1CC(=O)N(c2ccc(Cl)cc2)C1)C1CCCCC1 (stereo unspecified) | · | -14% | -1% | ? | -5% | ·
O=c1c(-c2ccc(F)cc2)nc2cnc(Nc3ccccc3)nc2n1Cc1cccs1 | 0 | · | · | 3%[12.7 µM] | · | -5%
Cc1nc2c(C)cccn2c1/C(O)=C1\C(=O)C(=O)N(CCN2CCOCC2)C1c1cccs1 (stereo unspecified) | -1 | 5% | -20% | 20µM* | -2% | -6%
CCN(CC)c1ccc(NC(=O)CN2CCN(c3ccccc3F)CC2)cc1 | 2 | 8% | -14% | 8.9µM* | -16% | -3%
Clc1ccc2nc(CN3CCCCCC3)cn2c1 | · | ? | -2% | 3%[0.0925 µM] | -4% | -4%
CCN1CCN(c2ccc(S(=O)(=O)N3CCCCC3)cc2NC(=O)COc2ccc(Cl)cc2)CC1 | · | · | · | 5µM* | · | ·
COc1ccc(CC(=O)NNC(=S)Nc2ccccc2)cc1Cl | 2 | 3% | -5% | 50µM* | -6% | 15%
N#Cc1c(C#N)c(O)c2ccccc2c1O | -24 | ? | 14µM* | 2µM* | -26% | 13µM*
O=C(NC1CCCCCC1)c1ccc(S(=O)(=O)NCc2ccco2)cc1 | 2 | 2% | -3% | -4%[59 µM] | 0% | 2%
O=S1(=O)N=C(N/N=C/c2cccs2)c2ccccc21 | -3 | · | · | 16%[59 µM] | · | 5%
COc1ccccc1OCCSc1nc2ccccc2n1CC(O)CO (stereo unspecified) | -4 | · | · | -5% | · | 1%
Cc1ccccc1NC(=O)COC(=O)c1ccc(S(C)(=O)=O)c([N+](=O)[O-])c1 | 1 | -2% | 13µM* | 33%[12.7 µM] | ? | 12%
CCOC(=S)SCc1cn2ccccc2n1 | 0 | ? | ? | ? | -16% | 50µM*
Cc1ccccc1N(CC(=O)N1CCN(c2ccccc2)CC1)S(C)(=O)=O | 2 | -11% | -10% | 50µM* | -15% | -5%
Cc1ccc(C)c(NC(=O)CSc2nc3c([nH]c4ccccc43)c(=O)n2-c2ccc(F)cc2)c1 | · | -7% | 2% | -5%[59 µM] | -9% | ·
COC(=O)c1c(-c2ccc(C)cc2)csc1NC(=S)NC(=O)c1ccc(F)cc1 | 1 | ? | -14% | 79µM* | -18% | -27%
O=C1/C(=C/c2cccnc2)CC/C1=C\c1cccnc1 | 1 | -3% | ? | -47% | 0% | 8%
COc1ccc(CNC(=O)CSc2nc(SC)ns2)cc1 | 0 | · | · | 45µM* | · | 2%
Cc1noc(C)c1C(=O)N1CCC2(CCCN(c3ncccn3)C2)CC1 | 4 | · | · | 0%[12.7 µM] | · | -7%
COc1ccc(/C=C2\SC(=S)N(NS(=O)(=O)c3ccccc3)C2=O)c(OC)c1 | 8 | · | · | ? | · | ?
S=c1[nH]nc(-c2ccccn2)n1/N=C/c1c(Cl)cccc1Cl | -3 | -10% | ? | 1.8µM* | -20% | ?
CCOc1ccc2[nH]cc(-c3csc(N)n3)c2c1 | -7 | · | · | 16%[0.501 µM] | · | 1%
CN1/C(=C\C(=O)Nc2cccc(Cl)c2)C(C)(C)c2ccccc21 | -3 | 8% | ? | ? | 14µM*[quencher] | 18%
CCN1CCN(c2ccc(S(=O)(=O)N3CCCCC3)cc2NC(=O)c2ccc([N+](=O)[O-])o2)CC1 | · | · | · | 35µM* | · | ·
O=C1CC(c2nc3ccccc3[nH]2)CN1c1ccccc1 (stereo unspecified) | -1 | -8% | -1% | ? | 7% | 14%
CC1(C)CC2(CC(c3ccccc3F)c3ccc(O)c(O)c3O2)NC(=S)N1 (stereo unspecified) | -5 | ? | 22µM* | · | ? | 8.9µM*
O=S(=O)(/N=C(/Nc1cccc2ccccc12)c1ccccc1)c1ccc(F)cc1 | · | · | · | -13% | · | 13%
COc1cccc(CNC(=O)c2ccc(Cl)c(NC3=NC4CS(=O)(=O)CC4S3)c2)c1 (stereo unspecified) | · | · | · | 18% | · | 19%
